# Hit rate of the full screen: of about 310,000 compounds, about 2,200 (0.71%) showed an effect of 50% or more. The effect is printed as a negative number. This is one part of a sample in which strong results are shown more often than they occur.
# Target: human ether-à-go-go-related gene (hERG) potassium channel (human, UniProt Q12809)
# Experiment: primary screen, population patch clamp on CHO cells stably expressing hERG; higher = less effect of the substance
# Chain of human ether-à-go-go-related gene (hERG) potassium channel (Q12809 whole entry, looked up): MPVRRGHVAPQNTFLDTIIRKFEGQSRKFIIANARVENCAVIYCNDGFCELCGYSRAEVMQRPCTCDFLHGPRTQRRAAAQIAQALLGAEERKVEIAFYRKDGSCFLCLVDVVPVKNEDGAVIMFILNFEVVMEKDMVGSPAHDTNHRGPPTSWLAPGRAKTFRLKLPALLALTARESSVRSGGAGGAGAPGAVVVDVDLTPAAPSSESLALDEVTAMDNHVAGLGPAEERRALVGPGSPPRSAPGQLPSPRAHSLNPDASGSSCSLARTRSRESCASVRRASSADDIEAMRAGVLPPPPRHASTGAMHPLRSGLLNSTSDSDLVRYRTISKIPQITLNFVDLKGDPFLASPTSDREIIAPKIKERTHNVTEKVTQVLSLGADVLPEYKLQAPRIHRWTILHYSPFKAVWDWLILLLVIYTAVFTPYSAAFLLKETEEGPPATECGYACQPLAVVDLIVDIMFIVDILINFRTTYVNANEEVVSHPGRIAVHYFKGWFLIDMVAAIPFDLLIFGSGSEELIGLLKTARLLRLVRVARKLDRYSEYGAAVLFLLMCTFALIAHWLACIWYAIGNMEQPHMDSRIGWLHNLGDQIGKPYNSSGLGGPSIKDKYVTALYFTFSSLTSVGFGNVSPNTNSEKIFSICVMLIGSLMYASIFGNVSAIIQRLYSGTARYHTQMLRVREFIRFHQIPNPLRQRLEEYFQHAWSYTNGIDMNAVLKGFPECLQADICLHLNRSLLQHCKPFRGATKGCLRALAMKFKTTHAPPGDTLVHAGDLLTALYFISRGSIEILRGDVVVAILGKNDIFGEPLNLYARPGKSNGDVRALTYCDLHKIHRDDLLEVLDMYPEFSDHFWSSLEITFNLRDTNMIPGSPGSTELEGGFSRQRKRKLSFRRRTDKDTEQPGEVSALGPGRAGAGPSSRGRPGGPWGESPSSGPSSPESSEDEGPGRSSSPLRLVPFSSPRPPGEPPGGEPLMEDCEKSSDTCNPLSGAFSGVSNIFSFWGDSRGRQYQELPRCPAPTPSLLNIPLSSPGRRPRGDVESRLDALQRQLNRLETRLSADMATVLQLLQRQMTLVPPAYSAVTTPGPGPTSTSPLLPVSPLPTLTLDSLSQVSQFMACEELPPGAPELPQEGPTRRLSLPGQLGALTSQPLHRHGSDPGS
row,SMILES,"hERG current change (%, negative = inhibition) at 1uM [%]"
1,O=C(NCc1ccc(Cl)cc1)C(=O)NCC1OCCN1C(=O)c1cccs1 (stereo not drawn),3.06
2,CC(=O)Nc1ccc(S(=O)(=O)N2CCN(c3cc(C)nc4ccccc34)CC2)cc1,-71.6
3,O=C(Cc1ccc(Cl)cc1)N1CCN(C(=O)c2ccco2)CC1,4.2
4,Cl.OC(COc1ccc(Cl)cc1)CN1CCN(c2ccccc2)CC1 (stereo not drawn),0.0675
5,CCOc1cc(N2CCOCC2)c(OCC)cc1NC(=O)c1ccc(C)s1,-1.15
6,COc1ccc(C(=O)C2CCCN(Cc3cnc(N4CCOCC4)s3)C2)cc1F (stereo not drawn),-17.9
7,Cl.OC(COCc1ccc(Cl)cc1)CN1CCN(c2ccccn2)CC1 (stereo not drawn),-24.9
8,O=C(O)C=C(Br)Br,7.58
9,S=C1N(c2ccccc2)C(c2ccccc2)N2CCCN12 (stereo not drawn),6.76
10,CCCOc1ccc(N2CC(C(=O)Nc3ccccc3C(=O)NC)CC2=O)cc1 (stereo not drawn),-56.5
11,Cc1ccc2oc(=O)cc(CN3CCN(Cc4ccccc4)CC3)c2c1,-18.6
12,O=C(c1ccco1)N1CCN(Cc2cc(=O)c(OCc3ccc([N+](=O)[O-])cc3)co2)CC1,-29.4
13,O=C(c1cc(-c2ccc(O)cc2)on1)N1CCCc2ccccc21,8.9
14,CCCN(CCC)C(=O)c1oc2ccccc2c1NC(=O)Cc1cccc(OC)c1,19.2
15,CC(C)Cn1c(CN(C)Cc2ccccc2)nc2c1c(=O)n(C)c(=O)n2C,-6.95
16,O=C(NCCN1CCOCC1)c1ccc(N2CCCC2)c([N+](=O)[O-])c1,-2.75
17,COc1ccc(CNC(=S)Nc2ccc(-c3ccccc3)cc2)cc1,6.99
18,Cc1cccc(NC(=O)CN2CCN(C(=O)c3cccc(-n4cnnn4)c3)CC2)c1C,-11.9
19,Cc1cc(C)cc(NC(=O)CCN2CCOCC2)c1,7.44
20,COc1ccc(-c2csc(N3C(=O)C4C5c6ccccc6C(c6ccccc65)C4C3=O)n2)cc1 (stereo not drawn),11.9
21,COC(=O)c1cc(S(=O)(=O)NCC2CCN(Cc3ccc(F)cc3)CC2)c[nH]1,7.24

row,SMILES,"hERG current change (%, negative = inhibition) at 1uM [%]"
1,Cc1ccc(C(C)C)c(OCC(=O)N2CCN(c3ncccn3)CC2)c1,10
2,O=C(NCc1cccnc1)/C(=C/c1ccc(Cl)cc1)NC(=O)c1ccccc1,-60.8
3,O=C(Cn1cc2c(n1)CCCC2)N1CCCC1,8.36
4,O=C(COC(=O)CCCOc1ccc(Cl)cc1Cl)NCc1ccccc1,1.55
5,CC1CCC(C(C)C)C(OC(=O)Cn2c(COc3ccccc3)[n+](C)c3ccccc32)C1.[Cl-] (stereo not drawn),-54
6,Cc1cc([N+](=O)[O-])ccc1NCc1ccccc1,4.76
7,Cl.O=C(NCCCN1CCOCC1)c1ccc(Cl)c(S(=O)(=O)N2CCCCCC2)c1,-18.9
8,OCC1(CCCc2ccccc2)CCN(C2CCSCC2)CC1,-65.4
9,CN(C)C(=O)c1cc(C(=O)c2ccc(F)cc2C(F)(F)F)c[nH]1,14.3
10,Cc1ccc(-n2c(C)cc(C(=O)CSc3nnc4ccccn34)c2C)cc1,0.977
11,Cl.OC(CN1C2=NCCN2c2ccccc21)c1ccc2c(c1)OCO2 (stereo not drawn),-27.7
12,COC(=O)Nc1nc2c(C)cccc2s1,-4.56
13,O=C(O)C(=O)O.c1ccc(COc2ccc(OCCCCN3CCCC3)cc2)cc1,-28.2
14,COC(=O)C(NC(C)=O)(Nc1ccc(Br)cn1)C(F)(F)F (stereo not drawn),6.68
15,Nc1c2c(nc3ccn(-c4ccccc4)c(=O)c13)CCCCC2,-37.1
16,CC(C)CC(=O)N1CCN(S(=O)(=O)c2ccccc2)CC1,8.07
17,Cc1ccc(C(=O)N/C(=C\c2cccs2)C(=O)NCCCn2ccnc2)cc1C,-32.3
18,COc1ccccc1N1CCN(Cc2ccccc2)CC1.O=C(O)C(=O)O,6.85
19,CC1CCCN(C(=O)CN2CCC(c3nc4ccc(Cl)cc4[nH]3)CC2)C1 (stereo not drawn),-35.9
20,C=C(C)Cn1c(SCC#N)nc2ccccc2c1=O,3.85
21,O=c1nc2ccccc2c2n1CC(CN1CCN(c3cccc(Cl)c3)CC1)N2 (stereo not drawn),-38.9

row,SMILES,"hERG current change (%, negative = inhibition) at 1uM [%]"
1,CCOC(=O)c1cnc2c(OC)cccc2c1NCc1cccnc1,-68.1
2,CCOc1ccccc1C(=O)NC(C)c1ccc(-n2ccnc2)cc1 (stereo not drawn),-34.8
3,O=C(c1cccc(C(F)(F)F)c1)N1CCCC1,8.42
4,COc1ccc(C(=O)N/C(=C\c2ccccc2)C(=O)NCCCn2ccnc2)cc1,-18.2
5,COC(=O)c1ccccc1NC(=S)NC(=O)c1ccc2c(c1)OCO2,20.6
6,Br.N=C1c2ccccc2CN1c1ccc(N2CCOCC2)c(S(=O)(=O)Nc2ccc(Cl)cc2)c1,-89.2
7,Br.N=c1n(CCN2CCOCC2)c2ccccc2n1CC(=O)c1ccc(Cl)c(Cl)c1,-69.1
8,CCOc1ccccc1NC(=O)C(NCC1(N2CCCCC2)CCCCC1)c1ccccc1.O=C(O)C(=O)O (stereo not drawn),-57.4
9,Cc1cc(=O)[nH]c(SC(C)C(=O)Nc2cccc3ccccc23)n1 (stereo not drawn),6.33
10,C/C(=N\NC(=O)c1ccc(CN2CCOCC2)cc1)c1ccc([N+](=O)[O-])cc1,10
11,CCCCN1C(=O)NC(=O)/C(=C/c2cnc(SC)nc2)C1=O,7.6
12,Cc1ccc(C(=O)N/C(=C\c2ccco2)C(=O)NCCN2CCOCC2)cc1,5.85
13,CC(=O)c1ccc(NC(=S)Nc2cccc(S(=O)(=O)Nc3c(C)n(C)n(-c4ccccc4)c3=O)c2)cc1,11.4
14,CN1CCN(c2ccccc2NC(=O)c2ccc([N+](=O)[O-])o2)CC1,-62.4
15,CCOc1ccccc1CN1CCCC(C(=O)c2ccc(OC)c(OC)c2)C1 (stereo not drawn),-51.1
16,CC(=O)NS(=O)(=O)c1ccc(NC(=O)C2C3C=CC(C3)C2C(=O)O)cc1 (stereo not drawn),7.33
17,N=c1c2c(ncn1CCCO)Oc1cc(O)ccc1C2c1ccccc1 (stereo not drawn),0.259
18,COc1ccc(-c2coc3c(CN4CCOCC4)c(O)ccc3c2=O)cc1,0.432
19,OCCC1CN(Cc2cccc3c2OCO3)CCN1Cc1ccccc1 (stereo not drawn),7.11
20,O=C1Nc2ccccc2N=C(c2ccccc2)C1N1CCOCC1 (stereo not drawn),18.1
21,COc1ccc(N2CCN(C(=O)c3ccccc3)CC2)c([N+](=O)[O-])c1,-33.8

row,SMILES,"hERG current change (%, negative = inhibition) at 1uM [%]"
1,N#Cc1ccc(-c2ccc(OCC(O)CN3CCCCC3)cc2)cc1 (stereo not drawn),-52.1
2,Cc1nc(C)c(-c2ccccc2)c(=O)[nH]1,12.8
3,C[C@H](CCC(=O)O)[C@H]1CC[C@H]2[C@@H]3CC[C@@H]4C[C@H](O)CC[C@]4(C)[C@H]3CC[C@]12C,15.8
4,CCOC(=O)C1(Cc2cccc(OC)c2)CCN(CC2CC=CCC2)CC1 (stereo not drawn),-50.6
5,Cc1cccc(NS(=O)(=O)c2ccc(C(=O)NCC(C)(C)N3CCOCC3)cc2)c1C,-6.55
6,O=C(O)C(=O)O.OC(COCc1ccco1)CN1CCN(c2ccccc2)CC1 (stereo not drawn),3.71
7,CCN(CC(=O)NCc1ccc(F)cc1)C(=O)CN1CCN(c2cc(Cl)ccc2C)CC1,-68.2
8,COc1ccc(N2CCN(C(=O)c3ccc4c(=O)n(Cc5ccc6c(c5)OCO6)c(=O)[nH]c4c3)CC2)cc1,25
9,CCn1c(N)[n+](CC(=O)Nc2ccc(SC(F)F)cc2)c2ccccc21.[Cl-],-63.1
10,CC(OC(=O)c1ccco1)C(=O)Nc1ccc(Cl)cn1 (stereo not drawn),5.93
11,CCC(=O)N1CCN(c2ccc(OC)cc2[N+](=O)[O-])CC1,-0.687
12,CC1(C)O[C@@H]2C[C@H]3[C@@H]4C[C@H](F)C5=CC(=O)CC[C@]5(C)[C@H]4[C@@H](O)C[C@]3(C)[C@]2(C(=O)CO)O1,18.1
13,Cc1cc(N)n(-c2cc(C)c3ccccc3n2)n1,9.59
14,COc1cccc(CC2(CO)CCCN(Cc3cn[nH]c3-c3ccccc3)C2)c1 (stereo not drawn),-6.05
15,CCn1c(-c2cc(-c3ccc(C)c(C)c3)nc3ccccc23)n[nH]c1=S,16.2
16,CCOC(=O)C1CCN(C/C=C/c2ccccc2)CC1,4.64
17,Cc1cc(C)n2c(SC(C)C(=O)NC3(C#N)CCCCC3)nnc2n1 (stereo not drawn),11.7
18,CC(C)C(=O)Nc1cccc(NC(=O)c2cccnc2)c1,-1.01

# From publication PMC4336329 (PLoS ONE, 2015)
